Source: PubChem BioAssay
In the library only some 2.8% were active in any assay of this set; here they are far more common.
STAT3 SMM – STAT3 binders, primary screen, biochemical, small molecule microarray, single point, set 2. Signal transducer and activator of transcription 3 (Homo sapiens), P40763. His-STAT3 binding, anti-His fluorescence. calls only. 0.2% of 17,000 active. AID 624138, 2012;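 active = compounds whose four printed spots each show fluorescence over background unusually high for their array block, chance value under 7%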
p53 PUMA act – mutant p53 pathway re-activators, primary screen, cell-based, SW480, luciferase, single point, HTS | AID 624151, 2012 | SW480 PUMA-promoter luciferase, p53 mutant reactivation | 1.5% of 28,000 active | activation, % at 9.98 µM; in the data active = activation above about 52%
p53 mut binder – binders of human mutant p53, primary screen, biochemical, small molecule microarray, anti-GST fluorescence; mutant tumor protein p53 (GST-tagged), Homo sapiens; small molecule microarray binding; calls only; 0.4% of 17,000 active;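 active = compounds whose four printed spots each glow above background more than chance allows, each with a p-value under 7%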
c-Myc SMM – binders of human c-Myc, primary screen, biochemical, small molecule microarray, anti-His fluorescence. Myc proto-oncogene protein (Homo sapiens), P01106. His-c-Myc binding. calls only. 1.5% of 17,000 active;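 active = spot fluorescence over background with P-value below 7% in all four replicate spots, showing protein binding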;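 also: score is binary with 100 for all four spots passing and 0 otherwise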
NFkB SMM – binders of NF-kB p50 subunit, primary screen, biochemical, small molecule microarray, anti-His fluorescence; Nuclear factor NF-kappa-B p105 subunit (Homo sapiens), P19838; anti-His fluorescence binding; calls only; 1.3% of 17,000 active; AID 624139, 2012;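 active = spot fluorescence over background significantly raised, with a chance value under 7% in all four replicate spots of the compound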;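 also: probe protein is his-tagged human p50 processed subunit at 1 µg/ml; raw spot fluorescence signals with no normalization applied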
Target sequence (P19838 1-433 limits assumed): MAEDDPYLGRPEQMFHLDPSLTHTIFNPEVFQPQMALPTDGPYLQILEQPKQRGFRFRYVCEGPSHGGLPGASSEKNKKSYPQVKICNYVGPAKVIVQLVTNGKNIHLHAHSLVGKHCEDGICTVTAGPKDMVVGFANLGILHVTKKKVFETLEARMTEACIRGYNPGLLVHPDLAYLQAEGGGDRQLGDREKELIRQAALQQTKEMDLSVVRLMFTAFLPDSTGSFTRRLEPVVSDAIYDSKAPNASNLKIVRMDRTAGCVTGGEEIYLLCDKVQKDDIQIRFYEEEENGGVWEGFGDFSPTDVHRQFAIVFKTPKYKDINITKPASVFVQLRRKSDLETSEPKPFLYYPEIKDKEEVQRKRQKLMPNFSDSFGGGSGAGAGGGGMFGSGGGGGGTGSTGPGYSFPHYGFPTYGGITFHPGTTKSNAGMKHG
* hit, by the source's call; i = inactive; . = no result shown; + = active, no number.

SMILES	STAT3 SMM	p53 PUMA act	p53 mut binder	c-Myc SMM	NFkB SMM
C[C@@H]1CN([C@@H](C)CO)C(=O)Cc2cc(N(C)C)ccc2O[C@H]1CN(C)S(=O)(=O)c1cccs1	i	2.1	i	+	i
COc1cc(OC)c(OC)cc1CN1CCN(Cc2ccccn2)CC1	i	0.0	i	+	i
O=C(COc1cccc2ccccc12)Nc1cccc(C(=O)O)c1	.	-8.2	.	.	.
C[C@H]1CCCCO[C@@H](CN(C)Cc2ccncc2)[C@@H](C)CN([C@@H](C)CO)C(=O)c2cc(NC(=O)Nc3ccc(C(F)(F)F)cc3)ccc2O1	.	-39.0	.	.	.
O=C(CNS(=O)(=O)c1cc(Cl)ccc1Cl)Nc1ccc(Cl)cc1	.	12.5	.	.	.
COc1ccc(NC(=O)Nc2ccc3c(c2)CC(=O)N([C@@H](C)CO)C[C@H](C)[C@@H](CN(C)Cc2ccc(Oc4ccccc4)cc2)O3)cc1	i	.	+	i	i
C[C@@H]1CN([C@H](C)CO)C(=O)Cc2cc(NC(=O)Nc3ccc(F)cc3)ccc2O[C@@H]1CN(C)CC1CC1	i	2.2	i	i	i
C[C@H](CO)N1C[C@H](C)[C@@H](CN(C)C(=O)Nc2cccc3ccccc23)OCCCC[C@H](C)Oc2ccc(NC(=O)c3ccncc3)cc2C1=O	i	-18.9	i	+	+
COCCNC(=S)N1CCN(Cc2ccco2)CC1	i	-0.5	i	i	i
CCCN(C)C[C@@H]1OCCCC[C@@H](C)Oc2ccc(NC(=O)Nc3ccc(F)cc3)cc2C(=O)N([C@H](C)CO)C[C@H]1C	i	.	i	i	+
COc1ccccc1NC(=O)c1c(NC(=O)c2ccco2)sc(C)c1C	i	76.4*	i	i	i
NC(=O)COc1ccc(NC(=O)c2cncc(Br)c2)cc1	.	9.3	.	.	.
C/C=C/C1=C(Cl)C(=O)[C@@H](O)[C@@]1(O)C(=O)OC	i	25.8	i	i	+
O=C1NC(=O)c2cc(Nc3ccc(F)cc3)c(Nc3ccc(F)cc3)cc21	i	-39.0	+	i	i
CC(C)(C)CC(=O)NCc1ccc(S(N)(=O)=O)cc1	.	7.5	.	.	.
C[C@H](CO)N1C[C@H](C)[C@H](CN(C)C(=O)CCC(F)(F)F)OCCCC[C@H](C)Oc2ccc(NS(=O)(=O)c3ccccc3)cc2C1=O	i	-3.8	i	+	+
Cc1nn(Cc2ccc(F)cc2)c(C)c1NC(=O)C1CC(c2c(F)cccc2Cl)=NO1 (stereo not given)	i	3.9	i	i	i
C[C@@H]1CN([C@@H](C)CO)C(=O)c2cccc(NC(=O)Nc3ccc4c(c3)OCO4)c2O[C@H]1CN(C)C	i	74.2*	i	i	i
COC(=O)c1c(NC(=S)NCc2ccccn2)sc2c1CCC2	.	68.2*	.	.	.
C[C@@H]1CCCCO[C@H](CN(C)C(=O)Cc2ccccc2)[C@@H](C)CN([C@H](C)CO)C(=O)c2cc(NC(=O)Nc3ccc(F)cc3)ccc2O1	i	-4.3	i	i	i
O=C(O)CCNC(=O)c1cncc(Br)c1	i	-4.7	i	+	i
Nc1nnc(SCC(=O)c2ccc3ccccc3c2)s1	.	94.8*	.	.	.
Cc1cc(C)c(C#N)c(SCCS(=O)(=O)c2nc3ccccc3s2)n1	.	-42.4	.	.	.
CO[C@H]1/C=C\O[C@@]2(C)Oc3c(C)c(O)c4c(O)c(c(/C=N\N5CCN(C)CC5)c(O)c4c3C2=O)NC(=O)/C(C)=C\C=C/C(C)[C@H](O)[C@@H](C)[C@@H](O)[C@@H](C)[C@@H](OC(C)=O)[C@@H]1C (stereo not given in full)	i	3.4	i	i	+
Cc1noc(C)c1S(=O)(=O)Nc1ccc2c(c1)CC(=O)N([C@H](C)CO)C[C@@H](C)[C@@H](CN(C)Cc1ccc(-c3ccccc3)cc1)O2	+	-29.6	i	+	i
SMILES	STAT3 SMM	p53 PUMA act	p53 mut binder	c-Myc SMM	NFkB SMM
COc1ccc(NC(=O)CC2Nc3cccc4cccc(c34)NC2=O)cc1 (stereo not given)	.	-21.1	.	.	.
C[C@H](CO)N1C[C@H](C)[C@@H](CN(C)Cc2ccc(C(F)(F)F)cc2)Oc2ccc(NC(=O)Cc3cn(C)c4ccccc34)cc2CC1=O	i	.	i	+	+
O=C(CSc1nc2ccccc2c(=O)[nH]1)Nc1ccc(Br)c(Cl)c1	.	-7.1	.	.	.
COc1ccc(NC(=O)NCc2ccccn2)cc1OC	.	-4.3	.	.	.
C[C@H](CO)N1C[C@H](C)[C@H](CN(C)C(=O)Nc2ccc(C(F)(F)F)cc2)OCCCC[C@H](C)Oc2ccc(NC(=O)Nc3ccc(F)cc3)cc2C1=O	i	.	i	i	+
O=C(CSc1nnc(-c2ccc(Br)cc2)o1)Nc1ccc(Cl)c(Cl)c1	.	-1.9	.	.	.
COc1ccc(S(=O)(=O)N(C)C[C@@H]2Oc3ccc(NC(=O)Nc4ccc(C(F)(F)F)cc4)cc3CC(=O)N([C@@H](C)CO)C[C@H]2C)cc1	i	-37.0	i	i	i
CC1Cc2ccc3c(c2C(O)C1)C(=O)c1cccc(O)c1C3O (stereo not given)	i	0.2	i	i	i
COC(=O)c1cc(OC)c(OC)cc1NC(=O)CSc1nc2ccccc2o1	.	104.7*	.	.	.
Cc1ccc(-c2cn3c4ccccc4nc3n2CCN2CCOCC2)cc1	.	-5.4	.	.	.
COCCSc1nnc(NC(=O)c2sc3ccccc3c2Cl)s1	i	67.0*	i	i	i
COC(=O)COc1cccc(NC(=O)c2ccccc2I)c1	.	-3.7	.	.	.
C[C@H](CO)N1C[C@H](C)[C@H](CN(C)C(=O)c2ccccc2)OCCCC[C@H](C)Oc2ccc(NC(=O)Nc3ccc4c(c3)OCO4)cc2C1=O	i	-9.9	+	+	i
